{"source": "PubChem BioAssay (EPA / NIEHS)", "note": "Records with an inconclusive call do not appear. Activity calls are given as the source filed them. Rule for the calls: active = hit-call score of the fitted dose curve at least 0.9, where 1 is the maximum; inconclusive = response in the unintended direction; inactive = score below 0.9.", "data": [{"target": "Retinoic acid receptor RXR-alpha (Homo sapiens) (UniProt P19793)", "sequence (P19793 whole entry, looked up)": "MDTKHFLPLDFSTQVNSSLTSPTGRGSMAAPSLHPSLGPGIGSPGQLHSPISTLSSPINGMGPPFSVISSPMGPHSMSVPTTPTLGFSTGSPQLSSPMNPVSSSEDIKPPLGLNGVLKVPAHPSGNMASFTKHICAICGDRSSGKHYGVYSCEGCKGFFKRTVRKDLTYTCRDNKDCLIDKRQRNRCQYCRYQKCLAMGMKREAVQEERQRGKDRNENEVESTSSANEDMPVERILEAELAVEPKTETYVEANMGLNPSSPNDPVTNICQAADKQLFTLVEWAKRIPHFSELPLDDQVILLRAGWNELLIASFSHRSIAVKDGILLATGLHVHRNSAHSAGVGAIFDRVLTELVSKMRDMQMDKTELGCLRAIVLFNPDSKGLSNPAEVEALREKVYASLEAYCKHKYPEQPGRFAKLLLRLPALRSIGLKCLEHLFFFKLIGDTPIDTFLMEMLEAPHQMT", "test": "ATG_RXRa_TRANS: Attagene TRANS-FACTORIAL HepG2 Assay for human Retinoid X Receptor alpha (RXRa) (AID 2283012)", "procedure": "ATG_TRANS is a cell-based, multiplexed-readout assay that uses HepG2, a human liver cell line, with measurements taken at 24 hours after chemical dosing in a 24-well plate.ATG_RXRa_TRANS is one of 30 assay component(s) measured or calculated from the ATG_TRANS assay. It is designed to make measurements of mRNA induction, a form of inducible reporter, as detected with fluorescence intensity signals by Reverse transcription polymerase chain reaction (RT-PCR) and Capillary electrophoresis technology.Data from the assay component ATG_RXRa_TRANS was analyzed into 1 assay endpoint. This assay endpoint, ATG_RXRa_TRANS, was analyzed in the positive analysis fitting direction relative to DMSO as the negative control and baseline of activity. Using a type of inducible reporter, measures of mRNA for gain-of-signal activity can be used to understand the reporter gene at the transcription factor-level as they relate to the gene RXRA. Furthermore, this assay endpoint can be referred to as a primary readout, because this assay has produced multiple assay endpoints where this one serves a reporter gene function. To generalize the intended target to other relatable targets, this assay endpoint is annotated to the nuclear receptor intended target family, where the subfamily is non-steroidal.\nHuman liver HepG2 cells are transiently transfected with multiple reporter transcription units (MRTUs) in 6-well plates using FuGene 6 reagent (Roche; 3 ml FuGene/1 mg DNA). The MRTU constructs are regulated by a cis-regulating element (promoter). […] A major difference between the CIS and TRANS system is that in CIS activities of endogenous TFs are measured, whereas the TRANS assay evaluates changes in activities of exogenous, chimeric NR-Gal4 proteins. […] At the end of 24 hour incubation, total RNA was isolated using TriZol reagent (Invitrogen). The isolated RNA is then reverse-transcribed using oligo(dT) primer and Mo-MLV reverse transcriptase (Invitrogen) with DNAse I (Ambion) treatment for 30 min. The one-tenth of the produced cDNA was amplified by PCR using Taq DNA polymerase (Invitrogen) and two reporter sequence-specific primers. The PCR products were fluorescently labeled by primer extension with 6-arboxyfluorescein (6-FAM) 5'-labeled reporter sequence-specific primer (2 min at 95 C, 20 s at 68 C and 10 min at 72 C) and these products were digested with 5U of HpaI (New England Biolabs) for 2h at 37 C. The fragments were purified using Qiaquick PCR columns (Qiagen), analyzed on an ABI 3130xL genetic analyzer (Applied Biosystems) with peak positions identified by using a set of X-rhodamine (ROX)-labeled MapMarker1000 molecular weight standards (BioVentures). The raw capillary electrophoresis data was processed using Attagraph software (Attagene).", "values": [{"compound": "C=C(C)C(=O)[O][Sn]([CH2]CCC)([CH2]CCC)[CH2]CCC", "AC50": "3.48 nM (active)"}, {"compound": "O=C(O)Cc1ccccc1", "outcome": "inactive"}, {"compound": "C=CCc1ccc(OC)cc1", "outcome": "inactive"}, {"compound": "NNC(=S)NN", "outcome": "inactive"}, {"compound": "c1cc[c]([Hg][c]2ccccc2)cc1", "outcome": "inactive"}, {"compound": "CC(=O)C=C(C)C", "outcome": "inactive"}, {"compound": "O=C(Cc1ccccc1)c1ccccc1", "outcome": "inactive"}, {"compound": "CCCCOCCOC(C)=O", "outcome": "inactive"}, {"compound": "Nc1ccc(Cl)cc1C(=O)c1ccccc1", "outcome": "inactive"}, {"compound": "CC1(C)Cc2cccc(O)c2O1", "outcome": "inactive"}, {"compound": "CCOP(=S)(OCC)Oc1ccc(S(C)=O)cc1", "note": "(stereo not given)", "outcome": "inactive"}, {"compound": "CCSC(C)CC1CC(=O)C(C(CC)=NOC/C=C/Cl)=C(O)C1", "note": "(stereo not given)", "outcome": "inactive"}, {"compound": "COP(=S)(OC)Oc1ccc(S(=O)(=O)N(C)C)cc1", "outcome": "inactive"}, {"compound": "C(=NC1CCCCC1)=NC1CCCCC1", "outcome": "inactive"}, {"compound": "COc1ccccc1OC", "outcome": "inactive"}, {"compound": "C=CC(=O)OCCCCCC(C)C", "outcome": "inactive"}, {"compound": "C[C@]12CC[C@H](O)CC1=CC[C@@H]1[C@@H]2CC[C@]2(C)C(=O)CC[C@@H]12", "outcome": "inactive"}, {"compound": "CCCCP(CCCC)CCCC", "outcome": "inactive"}, {"compound": "COc1cc(OC)nc(NC(=O)NS(=O)(=O)c2ncccc2C(=O)N(C)C)n1", "outcome": "inactive"}, {"compound": "CC(=O)c1cc(C(C)(C)C)cc2c1CCC2(C)C", "AC50": "3520 nM (active)"}, {"compound": "CCOP(=S)(OCC)SCCS(=O)(=O)CC", "outcome": "inactive"}, {"compound": "CCOC(=O)CP(=O)(OCC)OCC", "outcome": "inactive"}, {"compound": "C[C@]12CCC(=O)C[C@@H]1CC[C@@H]1[C@@H]2CC[C@]2(C)[C@@H](O)CC[C@@H]12", "outcome": "inactive"}, {"compound": "ClCCBr", "outcome": "inactive"}, {"compound": "O=C1C2(Cl)C3(Cl)C4(Cl)C(Cl)(Cl)C5(Cl)C3(Cl)C1(Cl)C5(Cl)C24Cl", "note": "(stereo not given)", "outcome": "inactive"}, {"compound": "COC(=O)Cc1ccccc1", "outcome": "inactive"}, {"compound": "CC1(C)CCC(Cc2ccc(Cl)cc2)C1(O)Cn1cncn1", "note": "(stereo not given)", "outcome": "inactive"}, {"compound": "Cc1ccccc1C(=O)Nc1cccc(OC(C)C)c1", "outcome": "inactive"}, {"compound": "COc1ccc(C=O)cc1", "outcome": "inactive"}, {"compound": "OCC(O)CCl", "note": "(stereo not given)", "outcome": "inactive"}, {"compound": "NC(=O)O", "outcome": "inactive"}, {"compound": "O=C1CCCN1", "outcome": "inactive"}, {"compound": "Nc1cccc2ccccc12", "outcome": "inactive"}, {"compound": "CC(=[OH+])/C=C(/C)[O-].CC(=[OH+])/C=C(/C)[O-].CC(=[OH+])/C=C(/C)[O-].[Al]", "outcome": "inactive"}, {"compound": "Cl/C=C\\C[N+]12CN3CN(CN(C3)C1)C2", "outcome": "inactive"}, {"compound": "COP(=S)(OC)Oc1ccc(Sc2ccc(OP(=S)(OC)OC)cc2)cc1", "outcome": "inactive"}, {"compound": "ClCc1ccccn1", "outcome": "inactive"}, {"compound": "O=[N+]([O-])c1ccc(O)c([N+](=O)[O-])c1", "outcome": "inactive"}, {"compound": "O=C(Nc1ccc2[nH]ccc2c1)c1cc2cc(F)ccc2n1Cc1cccc(F)c1", "outcome": "inactive"}, {"compound": "O=C(O)C(F)(F)C(F)(F)C(F)(F)C(F)(F)C(F)(F)C(F)(F)C(F)(F)C(F)(F)C(F)(F)C(F)(F)F", "outcome": "inactive"}]}]}
